# CYP2C9 act – human CYP2C9 activators, primary screen, biochemical, luminescence; Cytochrome P450 2C9 (Homo sapiens), P11712; recombinant CYP2C9, luciferin-H conversion; active compounds read high; factor 1 = untreated enzyme, 0 = blocked; activation factor at 5 µM; actives 1.4% (n = 96,000); AID 1024, 2008;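 active means activation factor of 2 or more for CYP2C9 at a 5 µM dose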;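 further: 0 = sulfaphenazole-blocked wells and 1 = vehicle-only wells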
# CYP2C19 activ – human CYP2C19 activators, primary screen, biochemical, luminescence; Cytochrome P450 2C19 (Homo sapiens), P33261; recombinant CYP2C19, luciferin-H EGE luminescence; active compounds read high; 0 = fully inhibited enzyme, 1 = untreated enzyme; activation factor at 5 µM; 96,000 tested, under 10 active;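 active means activation factor of at least 2 at 5 µM in the primary screen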;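 further: 0 = wells with 2.5 mM tranylcypromine and 1 = vehicle-only wells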
# Target sequence (P33261 whole entry, looked up): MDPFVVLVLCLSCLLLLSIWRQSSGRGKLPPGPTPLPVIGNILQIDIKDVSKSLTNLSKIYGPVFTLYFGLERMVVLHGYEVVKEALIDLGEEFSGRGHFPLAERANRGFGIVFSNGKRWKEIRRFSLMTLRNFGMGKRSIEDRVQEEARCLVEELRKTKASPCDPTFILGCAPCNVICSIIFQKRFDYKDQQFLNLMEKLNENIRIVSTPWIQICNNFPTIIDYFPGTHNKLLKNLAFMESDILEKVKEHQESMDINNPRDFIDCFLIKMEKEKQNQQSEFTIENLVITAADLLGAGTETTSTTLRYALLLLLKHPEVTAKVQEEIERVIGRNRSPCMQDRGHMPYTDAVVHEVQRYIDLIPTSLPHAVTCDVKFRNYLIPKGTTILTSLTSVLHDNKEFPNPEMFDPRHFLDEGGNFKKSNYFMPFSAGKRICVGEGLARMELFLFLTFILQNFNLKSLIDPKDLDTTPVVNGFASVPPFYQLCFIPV
# CYP2C19 inh – blockers of cytochrome P450 2C19 activity – biochemical, luminescence, ADME assay, primary screen | P33261 | CYP2C19 Supersomes, luciferin-H EGE luminescence, 30 min | inhibition, % at 5 µM | actives 21% (n = 96,000) | AID 778, 2007;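 active means CYP2C19 inhibition above a set limit at 5 µM in the primary screen, cut at about 50% in these data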;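 further: plate controls were negative control wells for no effect and 2.5 mM tranylcypromine positive control for full effect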
# CYP2C9 inhib – blockers of cytochrome P450 2C9 activity – biochemical, luminescence, ADME assay, primary screen; CYP2C9 Supersomes, luciferin-H conversion; actives 20% (n = 96,000); P11712; inhibition, % at 5 µM;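 active means blocking of liver enzyme CYP2C9 beyond about 50% at 5 µM, limit read from the data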
# Active calls of the source: *. Only some compounds are listed: those with a hit (about 31% of all), similar ones and a draw of the others.
SMILES,CYP2C9 act,CYP2C19 activ,CYP2C19 inh,CYP2C9 inhib
CN1CCN(C(=S)Nc2ccc(Cl)cc2Cl)CC1,0.9,0.9,8.6,10.9
COc1ccc(NS(=O)(=O)c2cc(C)ccc2NC(=O)c2cc(C)oc2C)cc1,0.8,0.3,71.1*,23.7
Cn1cccc1C(=S)N=P(C1CCCCC1)(N1CCOCC1)N1CCOCC1,1.1,0.9,11.5,-10.7
O=C(Nc1ccccc1)c1ccc(NC2CCCCC2)c(S(=O)(=O)N2CCOCC2)c1,0.2,0.2,82.7*,82.3*
CCOC(=O)C1CCCN(Cc2cc(Br)c(OC)cc2OC)C1 (stereo not drawn),1,0.2,84.4*,4.9
CCN(CC)c1ncnc2sc(C(=O)N3CCN(c4ccccc4)CC3)c(C)c12,0.4,0.7,26.4,62.5*
CCn1c(=O)n(CC(=O)NCc2ccco2)c(=O)c2ccccc21,1.1,0.7,26.9,-6.7
O=C1CC(N2CCN(c3ccc(C(=O)c4ccc(F)cc4)cc3)CC2)C(=O)N1 (stereo not drawn),0.9,1,3.2,6.8
CCN(CC)C(=O)CCc1nc2sc3c(c2c(=O)[nH]1)CCCC3,0.5,0.4,64.8*,46.8
Cc1cccc(N2CCN(C(=O)C(C)n3nc(C)n4c(cc5occc54)c3=O)CC2)c1C (stereo not drawn),0.3,0.9,8.6,68.5*
CC(=O)Nc1cc(C(=O)OCC(=O)c2ccc(Cl)cc2Cl)ccc1C,2*,0.7,33.6,-101.5
Cc1ccc(-c2nnc(SCC(=O)Nc3nc4c(s3)CCCC4)n2C)cc1,0.7,0.9,7.1,34.7
CCOC(=O)c1c(C)[nH]c(NC(=O)N2CCOCC2)c1C,1,1.1,-10.0,-3.3
Cc1cc(C(=O)CSc2nc3ccc(Cl)cc3[nH]2)c(C)n1C,0.1,0.1,94.5*,93.0*
COC(=O)c1cc(NS(=O)(=O)c2ccc(NC(C)=O)cc2)cc(C(=O)OC)c1,0.6,0.5,52.7*,38.4
Fc1ccc(-c2nc3c(Cl)cc(C(F)(F)F)cn3c2Cl)cc1,0.9,0.8,23.3,6.8
O=[N+]([O-])c1ccc(N2CCN(S(=O)(=O)c3ccc(Cl)cc3)CC2)cc1NCc1cccnc1,0.5,1,4.8,53.0*
O=C(Nc1nc(-c2ccccc2Cl)cs1)c1cccnc1,1,0.7,26.1,-1.9
CCC(=O)n1nc(-c2ccco2)nc1SCc1ccccc1,0.4,0.2,78.4*,63.8*
Cc1ccc(S(=O)(=O)Nc2ccc3c(c2)nc2n3CCN(Cc3ccccc3)C2)cc1,0,0.2,82.7*,95.5*
O=C(CCc1nc2ccccc2s1)N1CCN(S(=O)(=O)c2cccs2)CC1,0.4,0.3,70.2*,58.7*
O=C(Nc1ccc(NC(=O)c2ccco2)cc1)c1cnccn1,1.1,0.7,27.4,-9.6
O=C(CN1CCOCC1)OCCCC1CCCCC1,0.9,0.3,72.7*,8.3
CC(C)n1nc(C(=O)NCCc2ccc(S(N)(=O)=O)cc2)c2ccccc2c1=O,0.4,0.9,9.2,62.7*
COc1ccc(/C=C(/C(=O)Nc2ccccc2C(=O)N2CCCC2)c2ccccc2)cc1,0.9,0.6,40.5,6.4
SMILES,CYP2C9 act,CYP2C19 activ,CYP2C19 inh,CYP2C9 inhib
Cc1ccc(NC(=O)C2CCCN2S(=O)(=O)c2cccc3cccnc23)cc1F (stereo not drawn),0.1,0.8,22.8,93.9*
COC(=O)c1sccc1NC(=O)c1cc(-c2cccc(C)c2)nc2ccccc12,1.1,1.1,-11.4,-12.1
Cc1cc(NC(=O)CSc2nc(C(C)C)nc3sc(C)c(C)c23)no1,0.5,0.8,18.1,53.6*
CN1CCCCCC1=NC1=C(C#N)CCCC1,1.1,0.8,16.6,-5.9
CCOC(=O)c1ccc(NC(=O)CC2C(=O)N(c3ccccc3)C(=O)N2CCCOC)cc1 (stereo not drawn),0.2,0.1,91.6*,78.7*
Cc1cc(C)nc(SCC(=O)NCc2ccco2)n1,1.1,0.8,17.5,-11.8
Cc1cc(C)nc(N2CCCC(C(=O)NC(C)CCc3ccco3)C2)n1 (stereo not drawn),0.4,0.3,73.9*,58.7*
O=C(Nc1ccccc1)N(Cc1ccccc1)C1=NCCS1,0.4,0.9,12.0,55.6*
Cc1ccc(NC(=S)c2nc3ccccc3[nH]2)cc1,0.6,0.1,89.1*,37.8
COc1cc(C(=S)N2CCCC2)ccc1OC(=O)c1ccc(Cl)cc1[N+](=O)[O-],1.6,0.7,31.8,-58.6
COc1ccc(N(C)S(=O)(=O)c2c(C)[nH]c(=O)[nH]c2=O)c(OC)c1,0.7,1,3.8,32.0
